Compounds with a hit are over-represented: about 7.5% of the library has one in this group of screens.
Rab9 promoter act – qHTS Assay for Rab9 Promoter Activators; Huh7 Rab9 promoter-luciferase reporter, luminescence, 24 h; Potency, µM (titrated, usually from 9.22 µM), inactives show top-dose activation, negative = inhibition, most hits filed as activators; hit rate 2.8% among 320,000; AID 485297, 2010; further: % of control where 0% means no effect; nearly all actives have a fitted effect of over 60% in size
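Huh7 reporter line, Rab9 promoter upstream of luciferase. Compound exposure 24 h at 37 °C in reduced-serum medium with 10% FBS. Read-out: luminescence.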
SMN2 splice up – qHTS Assay for Enhancers of SMN2 Splice Variant Expression | AID 1458, 2008 | HEK293 SMN2-luciferase splicing reporter, luminescence, 30-36 h | Potency, µM (series often up to 46.1 µM), for the others: top-dose activity change, positive = activation, most hits filed as activators | hit rate 2.8% among 210,000; further: % of control where 0% means no effect; nearly all actives have a fitted effect of over 55% in size
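HEK293 cells carry an SMN2 […]–luciferase reporter in which exon 7 inclusion puts luciferase in frame. Cells were plated 10-12 h before compound addition, then incubated 30-36 h at 37C. ONE-Glo luminescence was read; sodium butyrate at 4.5 mM final served as control.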
ELG1 genotoxic – qHTS screen for small molecules that induce genotoxicity in human embryonic kidney (HEK293T) cells expressing luciferase-tagged ELG1 | HEK293T ELG1-luciferase reporter, luminescence, 16 h | Potency, µM (titrated, usually from 46 µM), without a hit: at the top dose activity change, positive = activation, hits mostly activators | hit rate 1.3% among 330,000; further: % of control where 0% means no effect; nearly all actives have a fitted effect of over 60% in size
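DMSO vehicle served as control against compound-treated ELG1-luciferase HEK293T cells; exposure lasted 16 hr at 37 °C and 5% CO2, followed by ONE-Glo luminescence detection after 30 min.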
NPC1 prom act – qHTS Assay for NPC1 Promoter Activators | Huh7 NPC1 promoter luciferase reporter, 24 h | Potency, µM (series often up to 9.22 µM), for the others: top-dose activation, actives largely listed as activators | hit rate 2.4% among 320,000; further: % of control where 0% means no effect; nearly all actives have a fitted effect of over 60% in size
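Readout is luciferase luminescence, reflecting NPC1 promoter activation in stably transfected Huh7 cells after 24 h compound exposure at 37 °C in reduced-serum medium with 10% FBS.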
KinaseGlo FLuc – Counterscreen for Luciferase (Kinase-Glo TM) Inhibition | Luciferin 4-monooxygenase (Photuris pensylvanica), Q27757 | Kinase-Glo luciferase, ATP luminescence, 8 min | Potency, µM (titrated, usually from 38.3 µM), for the others: at the highest dose activity change, negative = inhibition, most hits filed as inhibitors | hit rate 0.28% among 200,000 | AID 1379, 2008; further: on the % scale 0 is the no-effect control and ±100 the full control effect; nearly all actives have a fitted effect of over 60% in size
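Compounds were added to a substrate mix at pH 7.2 (50 mM imidazole, 10 uM ATP, within the enzyme's linear range), followed by Kinase-Glo detection reagent; luminescence was measured after 8 minutes at ambient temperature.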
FLuc counter – qHTS profiling assay for firefly luciferase inhibitor/activator using purifed enzyme and Km concentrations of substrates (counterscreen for miR-21 project). Luciferin 4-monooxygenase (Photinus pyralis), P08659. hit rate 6.9% among 360,000. Potency, µM (series often up to 57.5 µM), inactives show at the highest dose activity change, negative = inhibition, actives largely listed as inhibitors. purified FLuc, Km substrates, luminescence inhibition;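 further: plate controls were vehicle for no effect and reference inhibitor for full effect; nearly all actives have a fitted effect of over 55% in size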
Target sequence (P08659 whole entry, looked up): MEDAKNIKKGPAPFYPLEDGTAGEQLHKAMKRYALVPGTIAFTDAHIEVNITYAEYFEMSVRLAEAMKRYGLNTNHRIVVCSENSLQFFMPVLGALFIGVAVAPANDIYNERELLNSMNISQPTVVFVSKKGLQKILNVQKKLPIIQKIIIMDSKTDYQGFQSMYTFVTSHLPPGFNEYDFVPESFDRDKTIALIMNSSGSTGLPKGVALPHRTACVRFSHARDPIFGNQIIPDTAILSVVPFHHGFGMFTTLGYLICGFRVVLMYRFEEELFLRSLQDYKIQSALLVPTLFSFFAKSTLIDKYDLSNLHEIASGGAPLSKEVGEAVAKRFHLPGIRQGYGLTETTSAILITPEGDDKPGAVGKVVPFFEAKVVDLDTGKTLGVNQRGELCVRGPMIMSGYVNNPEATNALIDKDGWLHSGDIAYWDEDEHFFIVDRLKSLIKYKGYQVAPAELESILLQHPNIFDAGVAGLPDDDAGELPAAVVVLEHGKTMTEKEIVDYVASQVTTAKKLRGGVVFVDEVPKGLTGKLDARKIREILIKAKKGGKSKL
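Biochemical qHTS of compounds, final roughly 60 µM downward over six points, against 10 nM purified firefly luciferase using Km concentrations of substrates (10 uM D-luciferin, 10 uM ATP) in Tris acetate pH 7.5 buffer; luminescence output.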
An asterisk follows results filed as active; ? = inconclusive; · = no result given; [ ] = another dose, or the depositor's remark. The call rests on the fitted dose curve; in most records, active means well fitted curve in the direction sought with a large enough effect; inconclusive means small, poorly fitted or top-dose-only effect, or another doubt; inactive means no such curve, though single readings can be large; an effect the other way counts as inactive or inconclusive. Potency means the concentration at half of the fitted maximal effect.

SMILES | Rab9 promoter act | SMN2 splice up | ELG1 genotoxic | NPC1 prom act | KinaseGlo FLuc | FLuc counter
Cc1ccc(C(c2sc3nc(-c4ccco4)nn3c2O)N2CCCC2)cc1 (stereo not drawn) | · | · | · | · | · | -18.9%
CN(C)S(=O)(=O)c1cccc(NC(=O)c2n[nH]c(=O)c3ccccc23)c1 | -3.8% | -2.4% | -5.4% | -1.3% | -1.7% | -12.2%
CC(=O)c1ccc(S(=O)(=O)Nc2cccc(-c3ccc(N4CCOCC4)nn3)c2)cc1 | ? | · | 1.8% | ? | · | 2.69µM*
CCOC(=O)c1sc(NC(=O)c2ccc(CC)s2)nc1C | 23.3% | 2µM* | 2.59µM* | -2.9% | -6.5% | ?
Cc1ccccc1Cn1cc(S(=O)(=O)c2ccc(Cl)cc2)c(=O)c2cc3c(cc21)OCO3 | · | -12.2% | · | · | · | 0.4%
CN(c1ccccc1)S(=O)(=O)c1ccc(C(=O)NCc2ccccc2F)cc1 | -3.0% | · | -0.1% | -1.5% | · | 7.4%
O=C(Nc1ccc(C(=O)OCc2cc(=O)n3nc(C4CC4)sc3n2)cc1)c1cccc(F)c1 | · | · | · | · | · | 0.2%
Oc1ccc(C=Nc2ccc(N3CCOCC3)cc2)c(O)c1 | -3.7% | 3.8% | -0.9% | 11.1% | -7.8% | 16.9µM*
Cc1ccc(S(=O)(=O)Nc2ccc3cn[nH]c3c2)cc1 | -1.7% | · | -0.5% | -0.8% | · | 0.3%
Cn1c(=O)n(CCOc2ccc([N+](=O)[O-])cc2)c2ccccc21 | 11.1% | · | 8.1% | 15.4% | · | ?
COCC(C)N=C1NN=C(c2c[nH]c3ccccc23)CS1 (stereo not drawn) | ? | · | ? | 18.7% | -1.7% | 21.3µM*
COCCN(C(=O)COC(=O)/C=C/c1ccc2ccccc2n1)c1c(N)n(Cc2ccccc2)c(=O)[nH]c1=O | 1.7% | · | -3.2% | -3.9% | · | ?
CCOC(=O)c1sc2ccccc2c1OC(=O)c1ccccc1 | -1.5% | 11.2% | -13.3% | 1.5% | -1.8% | -1.5%
O=C(Nc1ccc2nc(-c3ccco3)[nH]c2c1)c1ccco1 | ? | 23.7% | 16.4µM* | ? | -16.3% | 7.57µM*
CCn1c(C(=O)OC)cc2c1ccn2-c1ccc(F)cc1 | ? | 15.8µM* | 16.4µM* | ? | 1.3% | 9.53µM*
CCSc1nnc2n(-c3cccc(C)c3)c(=O)c3c4c(sc3n12)CCCC4 | · | -2.5% | · | · | · | 5.9%
Cn1ccc(NC(=O)c2ccc(Cl)cc2Cl)n1 | 2.51µM* | · | ? | 3.98µM* | · | 10.7µM*
CS(=O)(=O)c1ccc2nc(NC(=O)c3ccc(Cl)cc3)sc2c1 | 23.8% | · | -0.4% | 3.1% | · | ?
Cc1cccc(N2CCN(C(=O)CCCOc3ccccc3)CC2)c1C | 2.51µM* | 15.8µM* | 2.59µM* | 3.16µM* | 0.6% | 7.57µM*
O=C(O)c1cc(-c2cccc3ccccc23)nc2ccccc12 | -2.4% | · | -6.9% | 1.3% | · | 26.9µM*
CC(=O)c1cccc(NC(=O)c2noc3c2CCCC3)c1 | · | 2.82µM* | · | · | · | 10.7µM*
COc1ccc(N(C)S(=O)(=O)c2cccc(C(=O)OCC(=O)c3c(N)n(C)c(=O)n(C)c3=O)c2)cc1 | · | · | -10.4% | · | · | ·
Cc1cccc(-c2nc(=S)c3c(o2)CCCC3)c1 | 1.41µM* | 11.2µM* | ? | 1.41µM* | -11.2% | 3.38µM*
O=C(Oc1cccc(-c2cnc3ccccc3n2)c1)c1ccco1 | 3.16µM* | 12.6µM* | ? | ? | -1.1% | 23.9µM*
COc1ccccc1OCC(=O)Nc1ccc(S(=O)(=O)Nc2cc(C)on2)cc1 | 0.0% | · | 2.1% | -0.2% | · | 1.2%
SMILES | Rab9 promoter act | SMN2 splice up | ELG1 genotoxic | NPC1 prom act | KinaseGlo FLuc | FLuc counter
COc1ccc(C(=O)O/N=C(\C)c2ccccc2)cc1 | 2.4% | -3.2% | 1.8% | 4.3% | 12.6µM* | 0.675µM*
CCOC(=O)c1sc(N/N=C/c2cc(Br)c(O)c(OC)c2)nc1C | 1.8% | · | 0.2% | 10.3% | · | ?
S=c1nc(Cc2ccccc2)[nH]c2ccccc12 | -2.4% | · | 8.1% | 0.0% | · | -1.4%
COc1ccc(OCC(=O)N2CCCC(CO)(CCOc3ccccc3)C2)cc1 (stereo not drawn) | -0.3% | · | -7.7% | 16.8% | · | 0.5%
Cc1c(N=Cc2ccco2)c(=O)n(-c2ccccc2)n1C | -4.8% | -2.9% | 0.7% | 1.9% | -1.4% | -1.8%
CC(OC(=O)c1ccc(NC(=O)CC#N)cc1)C(=O)NC(c1ccccc1)c1ccccc1 (stereo not drawn) | · | · | 1.3% | · | · | ·
COc1ccc2nc(NC(=O)CSc3nnnn3C3CCCCC3)sc2c1 | · | -8.4% | · | · | -0.7% | ?
O=C1C2C3C=CC(C3)C2C(=O)N1/N=C/c1ccc(-c2ccccc2[N+](=O)[O-])o1 (stereo not drawn) | 23.7% | ? | 2.7% | 17.2% | -2.5% | 19µM*
CC(C)(C)c1ccc(C(=O)O/N=C(\N)c2ccccn2)cc1 | -24.0% | · | -5.4% | -25.3% | · | 0.239µM*
O=C(COc1ccc(Cl)cc1Br)Nc1ccncc1 | 2.3% | · | ? | ? | · | 9.53µM*
O=C(O)c1ccccc1C(=O)Nc1ccc(Br)c(C(F)(F)F)c1 | -0.3% | · | 1.2% | -3.6% | · | 19µM*
O=C(Nc1cccc(C(=O)N2CCN(c3cccc(Cl)c3)CC2)c1)c1nsc2ccccc12 | · | · | · | · | · | 2.69µM*
O=C(CCCOc1ccccc1)N1CCN(c2ccccc2)CC1 | 2.82µM* | ? | 9.2µM* | 3.55µM* | -2.5% | 9.53µM*
COc1ccccc1C(=O)c1nc2ccccc2n1C | 0.7% | · | 0.1% | 28.6% | · | 0.7%
CCOc1ccc(NC(=O)Cn2c(=O)n(Cc3ccccc3)c(=O)c3sc4ccccc4c32)cc1 | · | 3.7% | · | · | · | 0.8%
C#CCn1cc(/C=N/NC(=O)c2cc3ccccc3o2)c2ccccc21 | -2.0% | 6.6% | -0.5% | 9.1% | 2.1% | 12µM*
COCC1CCCN(C(=O)c2ccc3nc(Cc4cccc(Cl)c4)oc3c2)C1 (stereo not drawn) | 2.24µM* | · | ? | 3.16µM* | · | 13.5µM*
O=C(Nc1cccc(Cl)c1N1CCCCC1)c1ccc2c(c1)OCCO2 | 2.3% | 16.7% | -0.4% | -5.6% | 1.4% | 3.3%
CCc1nnc(NC(=O)Nc2ccccc2OC)s1 | 29.9% | ? | ? | 12.2% | -4.8% | ?
O=C(c1ccccc1)c1ccc(O)cc1O | -6.0% | · | 2.4% | -1.5% | · | ?
CCOc1ccc(CN2C(=O)C(=O)c3cccc(C)c32)cc1OC | · | 11.1% | · | · | · | 2.5%
